Tau fibril FP: qHTS for Inhibitors of Tau Fibril Formation, Fluorescence Polarization | Potency, µM (doses to about 57.7 µM), without a hit: top-dose activity, negative = inhibition, usual class: inhibitors | Microtubule-associated protein tau (Homo sapiens), P10636 | actives 0.39% (n = 280,000) | K18 P301L tau heparin fibrillization, Alexa594 FP, 6 h; note: nearly all actives have a fitted effect of over 55% in size
Target sequence (P10636 561-689 P618L limits assumed): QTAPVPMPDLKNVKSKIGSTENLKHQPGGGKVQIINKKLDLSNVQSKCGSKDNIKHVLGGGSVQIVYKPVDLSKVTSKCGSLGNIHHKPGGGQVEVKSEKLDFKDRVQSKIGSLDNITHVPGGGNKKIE
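Quantitative HTS format: compounds meet 15 uM recombinant K18 P301L tau and Alexa 594-tau tracer in 100 mM sodium acetate pH 7; 20 uM heparin triggers fibrillization at 37 C over 6 hr; FP gives the signal.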
HPGD block: qHTS Assay for Inhibitors of HPGD (15-Hydroxyprostaglandin Dehydrogenase); purified HPGD, NADH fluorescence kinetic, PGE2 substrate; actives 4.3% (n = 150,000); Potency, µM, for inactives: at the highest dose activity change, negative = inhibition, hits mostly inhibitors; AID 894, 2007; 15-hydroxyprostaglandin dehydrogenase [NAD(+)] (Homo sapiens), P15428; active = well fitted inhibition curve with a large enough effect, not every such curve was filed as active; inconclusive = small, poorly fitted or top-dose-only effect, or another doubt; inactive = no such curve, though single readings can be large or run the other way
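NADH formation kinetics: reaction with 30 uM PGE2 and 1 mM NAD+ (final), 20 nM enzyme, Tris-HCl pH 8 with Tween 20, after 15 min compound preincubation at room temperature. Fluorescence change, last versus first of five reads.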
ALDH1A1 inh: qHTS Assay for Inhibitors of Aldehyde Dehydrogenase 1 (ALDH1A1); Purified ALDH1A1, NADH fluorescence, propionaldehyde substrate; Potency, µM (highest dose often 75.3 µM), for the others: at the highest dose activity, negative = inhibition, actives largely listed as inhibitors; Aldehyde dehydrogenase 1A1 (Homo sapiens), P00352; AID 1030, 2008; actives 7.3% (n = 220,000); active = well fitted inhibition curve with a large enough effect, not every such curve was filed as active; inconclusive = small, poorly fitted or top-dose-only effect, or another doubt; inactive = no such curve, though single readings can be large or run the other way;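 note: plate controls were no enzyme wells and a reference inhibitor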
Target sequence (P00352 whole entry, looked up): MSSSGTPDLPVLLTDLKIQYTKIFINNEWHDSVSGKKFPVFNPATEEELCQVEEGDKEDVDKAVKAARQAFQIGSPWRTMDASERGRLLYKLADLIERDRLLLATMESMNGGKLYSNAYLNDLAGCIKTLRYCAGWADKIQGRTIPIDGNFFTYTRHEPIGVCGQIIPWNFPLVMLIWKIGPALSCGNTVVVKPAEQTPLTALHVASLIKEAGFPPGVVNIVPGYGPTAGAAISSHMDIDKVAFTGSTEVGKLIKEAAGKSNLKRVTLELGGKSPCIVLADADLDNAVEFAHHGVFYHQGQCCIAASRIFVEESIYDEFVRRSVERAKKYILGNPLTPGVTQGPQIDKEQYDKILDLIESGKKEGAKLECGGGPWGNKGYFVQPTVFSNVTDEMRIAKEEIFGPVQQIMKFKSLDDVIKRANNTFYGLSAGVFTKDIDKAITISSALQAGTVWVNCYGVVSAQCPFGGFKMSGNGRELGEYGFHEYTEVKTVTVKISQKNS
Tau fibril ThT: qHTS for Inhibitors of Tau Fibril Formation, Thioflavin T Binding | actives 2.1% (n = 270,000) | recombinant tau K18 P301L, heparin-induced fibrillization, ThT fluorescence | Microtubule-associated protein tau (Homo sapiens), P10636 | AID 1460, 2008 | Potency, µM (doses to about 57.4 µM), without a hit: at the highest dose activity, negative = inhibition, actives largely listed as inhibitors; note: nearly all actives have a fitted effect of over 55% in size
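Heparin-induced (20 uM) aggregation of recombinant human K18 P301L tau, 15 uM unlabeled with 0.24 uM labeled, pH 7 acetate buffer, 6 hr at 37 C with compound. Fibrils quantified by 30 uM ThT fluorescence after 1 hr ambient incubation.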
Tau fluor counter: Counterscreen qHTS for Inhibitors of Tau Fibril Formation, Fluorescence Polarization | tau K18 P301L Alexa594 fluorescence, heparin fibrillization | Potency, µM (doses to about 57.7 µM), for the others: at the highest dose activity change, negative = decrease | actives 0.93% (n = 280,000); note: nearly all actives have a fitted effect of over 55% in size
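Human tau K18 P301L (15 uM unlabeled, 0.24 uM Alexa 594-labeled) in 100 mM sodium acetate pH 7 with 20 uM heparin, 6 hr at 37 C. ThT 30 uM added, 1 hr ambient; Alexa 594 FP and total fluorescence read at 555/632 nm.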
NPSR antagonist: qHTS Assay for Antagonists of the Neuropeptide S Receptor: cAMP Signal Transduction. Q6W5P4. CHO-NPSR cells, cAMP TR-FRET, antagonist mode. actives 1% (n = 220,000). Potency, µM (top dose mostly 38.3 µM), without a hit: at the highest dose activity change, negative = inhibition, actives largely listed as inhibitors; note: nearly all actives have a fitted effect of over 50% in size
Active calls of the source: *; ? = inconclusive; / = no result shown; [ ] = remark or other dose. Only some compounds are listed: those with a hit (about 9.5% of all), similar ones and a draw of the others. Unless noted, calls come from the whole dose curve; as a rule, active = well fitted curve in the direction sought with a large enough effect; inconclusive = small, poorly fitted or top-dose-only effect, or another doubt; inactive = no such curve, though single readings can be large; an effect the other way counts as inactive or inconclusive. Unless noted, % is set by controls: 0 for no effect and ±100 for the full control effect; potency is the fitted concentration of half-maximal effect.

SMILES	Tau fibril FP	HPGD block	ALDH1A1 inh	Tau fibril ThT	Tau fluor counter	NPSR antagonist
O=C(O)Cc1sc(NCc2ccco2)nc1-c1ccccc1	-9.9%	/	3.55µM*	?	-9.8%	4.4%
C=C(C)COc1ccc(-c2nc(N)ncc2Oc2ccccc2OC)c(O)c1	?	-19.6%	?	2.3%	?	?
O=C(c1ccccc1)c1nc2ccccc2n(CCCn2c(=O)c(C(=O)c3ccccc3)nc3ccccc32)c1=O	?	-2.0%	11.2µM*	-6.6%	-21.3%	-28.6%[46.1 µM]
CCOc1ccc(OCC)c(NC(=O)CN2CCN(c3cc(C)ccc3C)CC2)c1	6.1%	-20.7%	3.55µM*	-5.0%	-3.6%	?
Cc1cccc(NC(=O)NCCN2C(=O)C3C4C=CC(C4)C3C2=O)c1 (stereo unspecified)	-0.6%	-0.2%	?	-0.4%	-1.9%	-1.6%[46.1 µM]
O=C(COc1ccc(S(=O)(=O)N2CCCCC2)cc1)NCc1ccncc1	-4.6%	-13.9%	22.4µM*	-4.0%	0.9%	-3.5%[46.1 µM]
CCOc1ccc(-n2c(=O)c3c4c(sc3n(Cc3cccc(Cl)c3)c2=O)CCCC4)cc1	1.8%	/	/	-0.5%	-6.7%	/
C=CCNC(=S)Nc1sc2c(c1C(N)=O)CCCC2	2.7%	/	/	-5.4%	-11.1%	-4.8%
Cc1ccc(N/C(C(Cl)=C(Cl)Cl)=C(/Cl)[N+](=O)[O-])c(C)c1	-10.5%	-24.4%	3.55µM*	?	-10.6%	-11.6%
COc1ccccc1N1CCN(CC(O)COc2c(OC)cccc2OC)CC1 (stereo unspecified)	?	/	?	20µM*	?	0.2%[46.1 µM]
Cc1ccc(NC(=O)CN(C)C(=O)Cn2ncc(Cl)c(Cl)c2=O)cc1	-9.2%	-7.4%	28.2µM*	-0.3%	-6.8%	-34.7%
COc1cccc(OCc2cc(=O)n3cc(C)sc3n2)c1	2.4%	/	/	?	-6.2%	/
COc1ccc(C(C[N+](=O)[O-])c2c(-c3ccccc3)cc3ccccn23)cc1OC (stereo unspecified)	8.1%	2.1%	-2.5%	?	-12.5%	-22.9%[46.1 µM]
Nc1nc(SCC(=O)N2N=C3/C(=C/c4ccco4)CCCC3C2c2ccco2)n[nH]1 (stereo unspecified)	6.3%	-4.5%	?	-12.3%	-18.4%	-15.5%[46.1 µM]
CCO[P@]1(=O)OC[C@@H]2O[C@H](n3cnc4c(N)ncnc43)[C@H](O)[C@@H]2O1	/	-3.3%	5.0%[13.5 µM]	/	/	/
CC(C)(C)NC[C@H](O)COc1cccc2c1CCC(=O)N2	/	0.8%	1.1%[20.9 µM]	/	/	/
Cc1cc(C)c(NC(=O)CN2c3ccccc3S(=O)(=O)c3ccccc32)c(C)c1	-13.6%	/	/	-8.0%	-15.9%	/
COc1ccc(C(=O)/C=C/Nc2cccc(O)c2)cc1	-2.8%	?	11.2µM*	?	?	-12.1%[46.1 µM]
CCCN1CCC(=NNC(=O)c2ccc(Br)o2)CC1	3.7%	-6.0%	12.6µM*	-13.2%	1.8%	-5.9%[46.1 µM]
COc1cccc(C(c2sc3nc(-c4ccco4)nn3c2O)N2CCC(C)CC2)c1 (stereo unspecified)	-10.3%	/	/	-12.8%	-11.2%	/
CCc1nc2ccccc2c(C(=O)OCC(=O)C(C)(C)C)c1C	0.1%	/	-5.9%	-13.0%	-10.1%	-27.7%
N#C/C(=C\c1ccccc1)C(=O)Nc1cccnc1	-5.1%	/	?	?	-15.6%	2.8%
CCN(CC)c1ccc(NC(=O)Cn2nc(C)n3cccc3c2=O)c(C)c1	?	/	/	?	-21.6%	/
COc1ccc(C(C#N)N2CCCCC2)cc1OC (stereo unspecified)	1.2%	-10.5%	?	-5.3%	1.6%	-18.7%[46.1 µM]
CCCC(=O)NNC(=O)c1ccoc1C	8.5%	-6.1%	10.2%	-2.0%	0.9%	-1.0%
SMILES	Tau fibril FP	HPGD block	ALDH1A1 inh	Tau fibril ThT	Tau fluor counter	NPSR antagonist
COc1ccc(C)cc1NC(=O)CN1CCN(S(=O)(=O)c2ccc(C(C)C)cc2)CC1	-2.3%	-13.1%	5.01µM*	-7.3%	-5.1%	-6.6%[46.1 µM]
CC(=O)c1cccc(N(C(=O)Cn2nnc3ccccc32)C(C(=O)NCc2ccccc2)c2ccc(F)cc2)c1 (stereo unspecified)	-9.9%	/	/	-11.7%	-17.5%	/
Oc1ccccc1C1=NOC(O)(C(F)F)C1 (stereo unspecified)	5.6%	15.8µM*	1.1%	1.7%	-1.3%	5.0%[46.1 µM]
CC1CCN(c2ncnc3c2nnn3C)CC1	-2.7%	/	/	-4.7%	-5.3%	/
COCCNCC(=O)NCC12CC3CC(CC(C3)C1)C2	7.6%	-5.7%	28.2µM*	-0.4%	0.5%	?
O=C1c2ccccc2-c2onc3ccc(N4CCCC4)c1c23	28.2µM*	/	22.4µM*	8.91µM*	10µM*[quencher]	12.6µM*
Cc1onc(C(=O)Nc2sc3c(c2C#N)CCCC3)c1[N+](=O)[O-]	0.5%	/	7.08µM*	?	-9.8%	-26.5%
Cc1noc(C)c1-c1nccc(N(C)Cc2ccco2)n1	/	/	14.1µM*	/	/	/
CC1CCN(C(=S)Nc2ccc(F)cc2)CC1	0.8%	-5.2%	-0.3%	-0.9%	6.1%	3.6%
CCCCCCOc1ccc(C(=O)O)cc1C#N	-2.7%	20µM*	16.4%	0.0%	-3.1%	-13.3%
CCOc1ccc(-c2csc(NNC3=NCCCCC3)n2)cc1	?	/	?	15.8µM*	-23.6%	-37.3%
CCC1c2ccc(C)n2CCN1C(=O)Nc1cc(Cl)ccc1OC (stereo unspecified)	?	-13.5%	?	22.4µM*	-27.6%	-23.1%
Cc1oc2ccc(O)cc2c1C(=O)c1ccc([N+](=O)[O-])cc1	12.6%	-9.1%	4.6%	-13.1%	-25.2%	6.2%
COc1cc(O)oc1C=Nc1ccccc1	4.6%	-25.7%	20µM*	-15.2%	-14.5%	-2.2%[46.1 µM]
C=C(C)COc1ccc(-c2[nH]ncc2-c2ccccc2OC)c(O)c1	-4.5%	-23.0%	25.1µM*	?	15.8µM*[quencher]	?
Cc1cccc(-[n+]2c(C)cc(C)c3c(=O)[nH]c(=O)[nH]c32)c1	1.7%	?	?	10.4%	4.4%	16.7%
Cn1cnc([N+](=O)[O-])c1Sc1nc2ccccc2[nH]1	-10.1%	/	20µM*	?	-29.9%	-10.6%

Screens as filed in PubChem.
